In PubChem BioAssay:
Values without a mark were called inactive. Entries that show only a call come without a potency. For some of these results: Potency and affinity values are given separately. Activity calls are given as the source filed them. Unless noted, how the calls were made is not given here.

How the values were obtained:
[1] = antimalarial activity against Dd2 strain (AID 2302;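 active means growth inhibition above 50% at the single 2 µM test dose, taken to imply half-maximal potency below 2 µM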); settings: P. falciparum Dd2 in RBCs, LDH growth readout, 72 h; at 2 µM; active compounds read high
[2] = HepG2 cytotoxicity, primary screen, cytotoxicity control for P. falciparum antimalarial project, cell-based, ATP luminescence (AID 2303;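 active means inhibition above 50%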); settings: HepG2 viability, 24-48 h, at 10 µM, active compounds read high
[3] = molecular target: L-lactate dehydrogenase (Plasmodium falciparum (isolate CDC / Honduras)) (UniProt Q27743); assay: PfLDH activity inhibition – cell lysate, 3D7 strain, counter-screen for P. falciparum growth inhibition project (AID 2304); settings: P. falciparum 3D7 crude extract, LDH APAD/NBT absorbance; at 2 µM; active compounds read high
[4] = inhibition of 3D7 malaria parasite growth – strain 3D7 (AID 2306); settings: P. falciparum 3D7 erythrocytic growth, LDH absorbance, 72 h; at 2 µM; active compounds read high
[5] = molecular target: Calcium-dependent protein kinase 1 (Plasmodium falciparum (isolate 3D7)) (UniProt P62344); assay: PfCDPK1 kinase inhibitors, biochemical, TCAMS library (AID 1159585; cut-off not given, nearly all actives have IC50 up to about 0.98 µM;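 further: inhibitors leave more ATP so luminescence rises with inhibition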); settings: recombinant PfCDPK1, Kinase-Glo ATP depletion luminescence
[6] = molecular target: Plasmodium falciparum protein kinase 6 (PK6, PF3D7_1337100) (UniProt Q8IDW1); assay: PfPK6 kinase inhibitors, biochemical, TCAMS library (AID 1159586); settings: recombinant PfPK6, Kinase-Glo ATP depletion luminescence
[7] = molecular target: Protein kinase 7 (PK7), Plasmodium falciparum 3D7 (PF3D7_0213400) (UniProt Q7YTF7); assay: inhibition of Plasmodium PK7 catalytic activity – biochemical, TCAMS antimalarial set, Kinase-Glo luminescence (AID 1159587); settings: recombinant PfPK7, Kinase-Glo ATP depletion luminescence
[8] = molecular target: Calcium-dependent protein kinase 4 (Plasmodium falciparum (isolate 3D7)) (UniProt Q8IBS5); assay: PfCDPK4 kinase inhibitors, biochemical, TCAMS library (AID 1159588; cut-off not given, nearly all actives have IC50 up to about 0.91 µM); settings: recombinant PfCDPK4, Kinase-Glo ATP depletion luminescence
Chain of Calcium-dependent protein kinase 4 (Plasmodium falciparum (isolate 3D7)) (Q8IBS5 whole entry, looked up): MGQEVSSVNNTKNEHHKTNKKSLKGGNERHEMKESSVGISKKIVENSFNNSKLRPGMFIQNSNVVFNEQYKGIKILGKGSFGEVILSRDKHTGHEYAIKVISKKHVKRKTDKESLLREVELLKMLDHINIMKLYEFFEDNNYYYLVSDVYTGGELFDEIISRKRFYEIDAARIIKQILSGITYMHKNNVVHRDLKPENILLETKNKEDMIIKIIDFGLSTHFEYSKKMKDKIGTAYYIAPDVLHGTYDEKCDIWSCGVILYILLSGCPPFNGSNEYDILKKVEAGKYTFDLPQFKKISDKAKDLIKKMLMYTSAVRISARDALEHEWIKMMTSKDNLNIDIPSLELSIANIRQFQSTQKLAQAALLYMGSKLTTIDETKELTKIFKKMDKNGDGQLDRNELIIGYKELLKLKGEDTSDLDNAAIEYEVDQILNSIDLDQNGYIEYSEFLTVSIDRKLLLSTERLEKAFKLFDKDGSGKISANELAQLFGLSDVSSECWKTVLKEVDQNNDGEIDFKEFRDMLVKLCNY

Chain of Plasmodium falciparum protein kinase 6 (PK6, PF3D7_1337100) (Q8IDW1 1-305): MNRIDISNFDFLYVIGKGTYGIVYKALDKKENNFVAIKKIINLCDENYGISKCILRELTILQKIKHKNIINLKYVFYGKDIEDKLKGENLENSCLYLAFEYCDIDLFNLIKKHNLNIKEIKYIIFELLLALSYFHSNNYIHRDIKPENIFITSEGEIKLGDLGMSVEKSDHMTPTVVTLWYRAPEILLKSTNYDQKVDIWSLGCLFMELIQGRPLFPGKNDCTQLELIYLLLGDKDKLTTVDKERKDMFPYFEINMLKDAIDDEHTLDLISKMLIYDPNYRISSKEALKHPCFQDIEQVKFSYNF
Chain of Calcium-dependent protein kinase 1 (Plasmodium falciparum (isolate 3D7)) (P62344 whole entry, looked up): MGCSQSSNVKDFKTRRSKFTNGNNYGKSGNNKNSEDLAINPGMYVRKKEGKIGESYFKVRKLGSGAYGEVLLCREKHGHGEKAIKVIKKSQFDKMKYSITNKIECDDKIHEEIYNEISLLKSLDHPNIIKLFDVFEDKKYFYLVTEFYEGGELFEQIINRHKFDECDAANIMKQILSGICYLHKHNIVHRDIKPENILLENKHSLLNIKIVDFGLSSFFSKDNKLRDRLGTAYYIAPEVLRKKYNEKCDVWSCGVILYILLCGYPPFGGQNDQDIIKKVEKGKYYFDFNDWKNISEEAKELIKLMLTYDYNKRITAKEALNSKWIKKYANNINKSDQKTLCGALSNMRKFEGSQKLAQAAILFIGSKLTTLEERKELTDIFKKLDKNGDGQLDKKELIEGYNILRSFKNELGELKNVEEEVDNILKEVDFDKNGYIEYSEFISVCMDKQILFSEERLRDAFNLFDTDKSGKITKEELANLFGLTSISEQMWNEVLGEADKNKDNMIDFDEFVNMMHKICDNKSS
Chain of L-lactate dehydrogenase (Plasmodium falciparum (isolate CDC / Honduras)) (Q27743 whole entry, looked up): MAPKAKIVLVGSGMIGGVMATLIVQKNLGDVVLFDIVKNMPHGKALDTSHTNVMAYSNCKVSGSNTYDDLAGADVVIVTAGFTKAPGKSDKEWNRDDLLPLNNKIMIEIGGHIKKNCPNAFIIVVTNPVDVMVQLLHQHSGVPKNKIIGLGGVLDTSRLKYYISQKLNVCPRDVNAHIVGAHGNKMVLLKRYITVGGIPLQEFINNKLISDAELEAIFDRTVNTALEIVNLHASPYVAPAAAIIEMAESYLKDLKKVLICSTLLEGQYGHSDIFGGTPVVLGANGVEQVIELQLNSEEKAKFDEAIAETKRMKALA
Chain of Protein kinase 7 (PK7), Plasmodium falciparum 3D7 (PF3D7_0213400) (Q7YTF7 1-343): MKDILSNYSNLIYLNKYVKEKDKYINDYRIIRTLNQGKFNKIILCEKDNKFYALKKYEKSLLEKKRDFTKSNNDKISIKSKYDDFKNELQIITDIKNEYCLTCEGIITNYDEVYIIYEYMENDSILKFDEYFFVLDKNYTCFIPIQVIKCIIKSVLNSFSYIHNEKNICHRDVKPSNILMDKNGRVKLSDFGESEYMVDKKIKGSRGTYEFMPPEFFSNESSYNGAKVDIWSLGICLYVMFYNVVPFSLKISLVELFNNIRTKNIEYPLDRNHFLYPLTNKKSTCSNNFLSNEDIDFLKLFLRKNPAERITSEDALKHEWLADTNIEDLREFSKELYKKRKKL

| Structure (SMILES) | growth inhibition [1] | inhibition [2] | inhibition [3] [%] | growth inhibition [4] | outcome [5] | outcome [6] | outcome [7] | outcome [8] |
| --- | --- | --- | --- | --- | --- | --- | --- | --- |
| O=C(Nc1ccc(C(F)(F)F)cc1)Nc1cccc([N+](=O)[O-])c1 | 98% (active) | 20% | 4 | 101% (active) | inactive | inactive | inactive | inactive |
| c1cc(CNc2ncc(-c3ccsc3)c(-c3nccs3)n2)ccn1 | 81% (active) | 18% | -7 | 89% (active) | inactive | inactive | inactive | inactive |
| CCCCCC1c2[nH]c3ccccc3c2CCN1C(=O)OCc1ccccc1 (stereo not given) | 68% (active) | 3% | -3 | 93% (active) | inactive | inactive | inactive | inactive |
| Cc1ccc2nc(C)cc(NN=Cc3ccccc3[N+](=O)[O-])c2c1 | 100% (active) | 5% | -1 | 102% (active) | inactive | inactive | inactive | inactive |
| Cn1c(CN2CCC(N3CCc4cc(NC(=O)c5ccco5)ccc43)C2)cc2ccccc21 (stereo not given) | 92% (active) | -1% | -3 | 91% (active) | inactive | inactive | inactive | inactive |
| NC(=O)c1ccc(NCC(=O)Nc2cccc(-c3cccc(-c4nc5ccccc5[nH]4)c3)c2)cc1 | 30% | 9% | -3 | 99% (active) | inactive | inactive | inactive | inactive |
| N#Cc1ccc(-c2ccc(C(=O)NCCCCN3CCC(c4nc5ccccc5[nH]4)CC3)cc2)cc1 | 13% | 43% | 4 | 92% (active) | inactive | inactive | inactive | inactive |
| NC(=O)c1cccc(CNCc2ccc(-c3cccc(-c4nc5ccccc5[nH]4)c3)cc2)c1 | 94% (active) | 29% | 3 | 101% (active) | inactive | inactive | inactive | inactive |
| COc1ccc(CNCc2ccccc2)cc1-c1ccc(S(=O)(=O)NCCN2CCCC2)c(C)c1 | 50% (active) | 33% | 3 | 99% (active) | inactive | inactive | inactive | inactive |
| CN1CCC(c2c[nH]c3ccc(NC(=O)Nc4ccc(-c5ccncc5)cc4Cl)cc23)CC1 | 7% | 31% | 7 | 100% (active) | inactive | inactive | inactive | inactive |
| O=C(Nc1cncc(NC(=O)c2ccc(Cl)c(Cl)c2)c1)c1ccc(Cl)c(Cl)c1 | 70% (active) | 12% | 0 | 101% (active) | inactive | inactive | inactive | inactive |
| CC(C)(C)c1ccc(NC(=O)c2ccc(CN3CCCN(Cc4ccsc4)CC3)cc2)cc1 | -1% | 50% (active) | -7 | 96% (active) | inactive | inactive | inactive | inactive |
| CC(CN1CCN(C)CC1)C(=O)Nc1cccc(-c2cccc(-c3nc4ccc(F)cc4[nH]3)c2)c1 (stereo not given) | 78% (active) | 23% | -2 | 101% (active) | inactive | inactive | inactive | inactive |
| CCNc1cc(C)nc(Nc2ccc(NS(=O)(=O)c3cc(OC)ccc3OC)cc2)n1 | 36% | 56% (active) | -1 | 100% (active) | inactive | inactive | inactive | inactive |
| O=C(/C=C/c1ccc(Cl)c(Cl)c1)NCCCCCN1CCCC(CNC(=O)/C=C/c2ccccc2)C1 (stereo not given) | 6% | 37% | -7 | 98% (active) | inactive | inactive | inactive | inactive |
| O=C(Nc1cccc([N+](=O)[O-])c1)N(Cc1ccc(Cl)c(Cl)c1)C1CCNCC1 | -2% | 17% | -2 | 99% (active) | inactive | inactive | inactive | inactive |
| Cc1cc(C2CCN(CCCCNC(=O)c3ccc(NC(=O)c4ccc(Cl)cc4)cc3)CC2)c(C)cc1OCc1ccccn1 | 65% (active) | 18% | 3 | 96% (active) | inactive | inactive | inactive | inactive |
| CN1CCc2cc(NS(=O)(=O)c3ccc(-c4ccc(Cl)s4)cc3)c(N3CCCCC3)cc2CC1 | 29% | 14% | 3 | 98% (active) | inactive | inactive | inactive | inactive |
| CCNc1cc(C)nc(Nc2ccc(NC(=O)c3ccco3)cc2)n1 | 32% | 24% | -2 | 95% (active) | inactive | inactive | inactive | inactive |
| CC(C)COc1ccc(Cl)cc1Cc1nc(-c2nc3ccc(CN4CCN(C)CC4)cc3[nH]2)co1 | 57% (active) | 5% | 7 | 101% (active) | inactive | inactive | inactive | inactive |
